# Active and inactive are the calls of the source. Unless noted, the rule behind the calls is not given here.
# Columns and labels:
# [1] = test system: Wnt5a (protein binding on small-molecule microarray); test: small molecules binding Wnt5a protein – biophysical, small-molecule microarray, 635/667 nm fluorescence, primary screen (AID 1142); conditions: 635 nm fluorescence, higher = more signal;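 note: fluorescence read at 667 nm with signal to noise per printed feature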
# [2] = ATP-based viability of Huh7 replicon cells – cell-based, CellTiter-Glo luminescence, basal, 48 h, cytotoxicity control for HCV replication inhibitor project, primary screen (AID 1143); conditions: higher = more signal, called active from +8 up or from −8 down;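 note: Huh7 hepatoma cells carrying a hepatitis C replication reporter with no stimulus; test concentration not given here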
# [3] = Pseudomonas biofilm growth suppression – PAO1 strain, BacTiter-Glo luminescence, LB-PBS, primary screen (AID 1144); conditions: P. aeruginosa PAO1 biofilm, 12 h, higher = more signal
# [4] = basal CRE-LacZ reporter activity in PC12 – cell-based, unstimulated, primary screen (AID 1145); conditions: no forskolin, luminescence, 4.5 h, higher = more signal, called active from +8 up or from −8 down
# [5] = forskolin-driven CRE-LacZ activity in PC12 – cell-based, CRE-LacZ reporter, forskolin-stimulated, primary screen (AID 1146); conditions: luminescence, 4.5 h, higher = more signal, called active from +8 up or from −8 down;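 note: PC12 cells with 6xCRE LacZ reporter stimulated by forskolin 10 µM; beta-galactosidase reporter signal reflecting CREB driven transcription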
# [6] = biological target: Streptavidin (Streptomyces avidinii) (UniProt P22629); test: compounds binding control protein streptavidin – biophysical, small-molecule microarray, 635/667 nm fluorescence, artefact control for SMM compound annotation, primary screen (AID 1147); conditions: higher = more signal;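 note: signal reflects streptavidin binding to arrayed compounds as a control protein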
# Chain of Streptavidin (Streptomyces avidinii) (P22629 whole entry, looked up): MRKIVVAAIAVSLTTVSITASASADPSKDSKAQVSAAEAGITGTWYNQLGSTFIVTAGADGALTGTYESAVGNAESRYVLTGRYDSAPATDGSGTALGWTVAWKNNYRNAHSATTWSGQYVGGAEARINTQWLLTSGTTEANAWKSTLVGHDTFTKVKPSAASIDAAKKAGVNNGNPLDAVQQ
# [7] = probe aInhba binding on compound microarray – biochemical, small-molecule microarray, 635/667 nm fluorescence, primary screen (AID 1148); conditions: higher = more signal;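 note: score merges 667nm spot fluorescence with signal-to-noise for antibody binding to printed compounds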
# [8] = biological target: Torsin-1A (Homo sapiens) (UniProt O14656); test: TOR1A wild-type binding on microarray – cell lysate, small-molecule microarray, lysate, 635/667 nm, primary screen (AID 1149); conditions: COS7 hTOR1A-WT lysate, 635 nm fluorescence, higher = more signal
# Chain of Torsin-1A (Homo sapiens) (O14656 whole entry, looked up): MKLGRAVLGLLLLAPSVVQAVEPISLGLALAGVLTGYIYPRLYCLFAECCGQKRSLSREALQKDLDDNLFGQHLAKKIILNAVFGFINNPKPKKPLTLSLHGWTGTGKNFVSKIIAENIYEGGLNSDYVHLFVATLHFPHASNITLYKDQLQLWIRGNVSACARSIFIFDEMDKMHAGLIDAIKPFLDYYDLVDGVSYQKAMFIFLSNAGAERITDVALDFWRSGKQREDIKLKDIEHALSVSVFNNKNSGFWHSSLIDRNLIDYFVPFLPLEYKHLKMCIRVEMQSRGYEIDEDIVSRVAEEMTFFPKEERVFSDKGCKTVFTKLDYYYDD
# [9] = biological target: Torsin-1A (Homo sapiens) (UniProt O14656); test: torsin A mutant lysate binding on microarrays – cell lysate, small-molecule microarray, COS7 lysate, 635/667 nm fluorescence, primary screen (AID 1150); conditions: COS7 hTOR1A mutant lysate, 635 nm fluorescence, higher = more signal;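 note: score pools 667 nm emission and signal to noise measuring lysate protein binding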
# [10] = test system: Sonic hedgehog protein (Shh); test: Sonic hedgehog microarray binding compounds – biochemical, small-molecule microarray, 635/667 nm fluorescence, primary screen (AID 1151); conditions: 635 nm fluorescence, higher = more signal;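 note: Shh protein binding to compounds spotted on small-molecule microarray slides; score combines spot fluorescence intensity with signal-to-noise across triplicate slides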
# [11] = optical density shifts of acrAB sulA E. coli – strain DRC41, OD650, 48 h, E. coli filamentation inducer project, primary screen (AID 1152); conditions: higher = more signal, called active from +8 up or from −8 down;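 note: E. coli MC1000 strain DRC41 lacking acrAB efflux pump and sulA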
# [12] = probe aLefty1 binding on compound microarray – biochemical, small-molecule microarray, 635/667 nm fluorescence, primary screen (AID 1153); conditions: higher = more signal;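 note: score merges spot fluorescence with signal-to-noise ratio from the scanned slide images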
# [13] = plasmodial surface anion channel blockers, osmotic lysis – cell-based, P. falciparum Indochina, OD700, 1 h, primary screen (AID 1154); conditions: P. falciparum Indochina infected RBC osmotic lysis, higher = more signal, called active from +8 up or from −8 down
# [14] = plasmodial surface anion channel blockers, osmotic lysis – cell-based, P. falciparum Indochina, OD700, 2 h, primary screen (AID 1155);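 note: lysis reports solute entry through the parasite surface anion channel PSAC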; conditions: P. falciparum Indochina infected erythrocytes, higher = more signal, called active from +8 up or from −8 down
# [15] = changes in parasitized red cell lysis, either direction – P. falciparum Indochina, OD700, 3 h, PSAC antagonist project, primary screen (AID 1156); conditions: P. falciparum-infected erythrocytes, osmotic lysis, higher = more signal, called active from +8 up or from −8 down
# [16] = plasmodial surface anion channel blockers, osmotic lysis – cell-based, P. falciparum Indochina, OD700, 18 h, primary screen (AID 1157); conditions: P. falciparum Indochina infected erythrocytes, osmotic lysis OD700, 18 h; higher = more signal, called active from +8 up or from −8 down
# [17] = S6 kinase pathway phospho-S6 level changes – cell-based, A549, cytoblot, luminescence, serum-stimulated, primary screen (AID 1158); conditions: 5 h, higher = more signal;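 note: serum-stimulated A549 lung adenocarcinoma cells; signal is phosphorylated S6 detected by cytoblot immunostaining with HRP secondary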
# [18] = biological target: NADPH oxidase 2 (Homo sapiens) (UniProt P04839); test: compounds shifting NOX2 Amplex Red fluorescence – cell-based, HEK293-NOX2, PMA-stimulated, NOX inhibitor project, primary screen (AID 1159); conditions: 45 min, higher = more signal, called active from +8 up or from −8 down; note: test concentration not given here
# Chain of NADPH oxidase 2 (Homo sapiens) (P04839 whole entry, looked up): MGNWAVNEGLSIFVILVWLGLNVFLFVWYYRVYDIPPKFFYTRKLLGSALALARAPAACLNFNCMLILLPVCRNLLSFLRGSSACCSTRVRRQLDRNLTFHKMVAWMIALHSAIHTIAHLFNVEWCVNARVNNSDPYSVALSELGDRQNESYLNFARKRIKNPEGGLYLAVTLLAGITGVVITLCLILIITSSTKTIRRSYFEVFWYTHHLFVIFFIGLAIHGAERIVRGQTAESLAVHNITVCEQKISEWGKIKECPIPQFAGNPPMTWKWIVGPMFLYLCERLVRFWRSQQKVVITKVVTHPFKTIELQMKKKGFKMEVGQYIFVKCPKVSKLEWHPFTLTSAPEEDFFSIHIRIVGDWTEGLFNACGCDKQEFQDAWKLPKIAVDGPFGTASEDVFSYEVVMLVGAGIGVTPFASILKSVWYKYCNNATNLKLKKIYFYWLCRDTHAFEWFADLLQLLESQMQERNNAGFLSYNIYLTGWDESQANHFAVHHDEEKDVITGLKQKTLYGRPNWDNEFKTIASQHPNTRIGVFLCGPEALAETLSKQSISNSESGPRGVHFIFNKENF
# [19] = biological target: NADPH oxidase 4 (Homo sapiens) (UniProt Q9NPH5); test: compounds shifting NOX4 Amplex Red fluorescence – cell-based, HEK293-NOX4, tetracycline-induced, NOX inhibitor project, primary screen (AID 1160); conditions: HEK293-NOX4, Amplex Red H2O2 fluorescence, 45 min; higher = more signal, called active from +8 up or from −8 down
# Chain of NADPH oxidase 4 (Homo sapiens) (Q9NPH5 whole entry, looked up): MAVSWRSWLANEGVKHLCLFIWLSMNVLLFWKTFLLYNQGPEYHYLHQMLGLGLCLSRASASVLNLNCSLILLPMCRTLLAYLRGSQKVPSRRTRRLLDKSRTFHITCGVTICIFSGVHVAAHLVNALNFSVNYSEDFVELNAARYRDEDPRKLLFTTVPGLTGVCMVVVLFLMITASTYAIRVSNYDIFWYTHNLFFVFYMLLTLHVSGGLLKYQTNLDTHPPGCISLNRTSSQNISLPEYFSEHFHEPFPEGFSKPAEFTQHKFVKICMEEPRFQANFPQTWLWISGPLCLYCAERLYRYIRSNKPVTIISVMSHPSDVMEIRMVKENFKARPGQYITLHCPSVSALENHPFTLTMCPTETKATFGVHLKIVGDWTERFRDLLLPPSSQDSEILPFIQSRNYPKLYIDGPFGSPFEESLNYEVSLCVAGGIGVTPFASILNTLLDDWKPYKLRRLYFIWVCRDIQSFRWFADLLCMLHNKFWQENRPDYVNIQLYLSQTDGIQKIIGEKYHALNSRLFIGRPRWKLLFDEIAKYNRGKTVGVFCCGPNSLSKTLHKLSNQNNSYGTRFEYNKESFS
# [20] = biological target: NADPH oxidase 5 (Homo sapiens) (UniProt Q96PH1); test: compounds shifting NOX5 Amplex Red fluorescence – cell-based, HEK293-NOX5, NOX inhibitor project, primary screen (AID 1161); conditions: HEK293-NOX5, ionomycin, 45 min, higher = more signal
# Chain of NADPH oxidase 5 (Homo sapiens) (Q96PH1 whole entry, looked up): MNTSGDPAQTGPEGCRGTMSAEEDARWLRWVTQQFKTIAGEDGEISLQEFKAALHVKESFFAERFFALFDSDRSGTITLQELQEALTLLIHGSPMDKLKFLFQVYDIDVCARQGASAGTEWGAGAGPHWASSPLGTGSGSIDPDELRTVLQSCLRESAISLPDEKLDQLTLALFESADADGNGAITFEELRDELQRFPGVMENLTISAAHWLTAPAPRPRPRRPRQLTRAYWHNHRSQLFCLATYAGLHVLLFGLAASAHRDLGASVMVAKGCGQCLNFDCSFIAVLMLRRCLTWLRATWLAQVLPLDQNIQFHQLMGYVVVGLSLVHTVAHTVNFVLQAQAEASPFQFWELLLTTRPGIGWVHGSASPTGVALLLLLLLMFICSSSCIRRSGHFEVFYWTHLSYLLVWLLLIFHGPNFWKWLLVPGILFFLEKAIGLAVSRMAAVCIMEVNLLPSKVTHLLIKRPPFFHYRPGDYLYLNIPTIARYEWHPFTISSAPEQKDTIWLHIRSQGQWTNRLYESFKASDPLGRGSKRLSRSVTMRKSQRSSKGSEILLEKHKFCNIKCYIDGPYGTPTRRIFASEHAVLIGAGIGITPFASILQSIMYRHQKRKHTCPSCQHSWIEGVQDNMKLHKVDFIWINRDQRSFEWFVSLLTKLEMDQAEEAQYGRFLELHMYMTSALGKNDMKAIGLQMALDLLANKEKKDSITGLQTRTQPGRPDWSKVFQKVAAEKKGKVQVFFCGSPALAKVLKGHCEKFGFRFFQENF
SMILES,composite z-score [1],z-score [2],z-score [3],z-score [4],z-score [5],composite z-score [6],composite z-score [7],composite z-score [8],composite z-score [9],composite z-score [10],z-score [11],composite z-score [12],z-score [13],z-score [14],z-score [15],z-score [16],z-score [17],z-score [18],z-score [19],z-score [20]
CCOC(=O)CCN1C(=O)[C@H]2[C@H]3[C@H](O)[C@H](O)CC(=NNC(=O)OCc4ccccc4)[C@H]3CC[C@H]2C1=O,0.126,-1.31 (inactive),-0.326 (inactive),1.07 (inactive),-0.253 (inactive),-0.362,-0.0781,1.95,2.44,0.968,-0.351 (inactive),-0.0162,0.992 (inactive),0.0095 (inactive),0.0794 (inactive),0.0606 (inactive),-0.707,1.28 (inactive),0.327 (inactive),0.595
C[C@@H](c1ccccc1)N1C(=O)[C@H]2[C@H]3[C@H](O)[C@H](O)CC(=NOCc4ccccc4)[C@@H]3CC[C@H]2C1=O,0.0765,0.039 (inactive),1.01 (inactive),0.242 (inactive),-0.166 (inactive),0.665,-0.0762,-0.407,-0.325,-0.742,-1.42 (inactive),0.426,2.92 (inactive),0.117 (inactive),0.826 (inactive),0.479 (inactive),-0.547,-0.666 (inactive),0.115 (inactive),0.12
COc1ccc(COC(=O)NN=C2C[C@@H](O)[C@@H](O)[C@@H]3[C@@H]4C(=O)N(Cc5ccc6c(c5)OCO6)C(=O)[C@@H]4CC[C@H]23)cc1,-0.343,0.0813 (inactive),0.939 (inactive),0.96 (inactive),0.0695 (inactive),0.61,0.0018,-0.878,-0.647,-1.32,0.701 (inactive),0.781,15.7 (active),2.17 (inactive),0.18 (inactive),0.845 (inactive),0.767,-0.657 (inactive),0.186 (inactive),0.138
COc1ccc(-c2cnnc(CCCn3ccnc3-c3ccccc3)n2)cc1,0.314,-4.68 (inactive),-0.459 (inactive),1.37 (inactive),-0.631 (inactive),0.22,-0.144,1.56,1.52,0.838,-0.249 (inactive),-0.0576,26.2 (active),9.62 (active),0.886 (inactive),0.982 (inactive),-0.714,1.27 (inactive),-0.372 (inactive),-1.2
CCOC(=O)[C@H](CC(C)C)NC(=O)CCC1CC(OC(=O)NCc2ccc3c(c2)OCO3)CC2(CCCC(COC(=O)NCCc3ccc(Cl)cc3)O2)O1 (stereo not given in full),0.277,-0.197 (inactive),-0.0985 (inactive),0.737 (inactive),0.501 (inactive),0.288,-0.089,-0.157,0.361,1.86,0.386 (inactive),0.213,1.83 (inactive),-0.39 (inactive),-0.254 (inactive),-0.144 (inactive),-0.793,0.747 (inactive),0.575 (inactive),0.301
C[C@@H]1CC[C@H]2C(=O)O[C@@H](COc3ccc(C(C)(C)C)cc3)CN2[C@H]1c1ccc(Br)cc1,0.0114,-0.0293 (inactive),0.0807 (inactive),0.345 (inactive),0.213 (inactive),0.0826,-0.0523,0.159,-0.0416,0.526,-0.113 (inactive),-0.103,1.25 (inactive),0.937 (inactive),-0.897 (inactive),0.588 (inactive),-0.261,-0.271 (inactive),0.562 (inactive),0.257
CC(C)[C@@H](OCc1ccccc1)[C@H](C)C=NOC[C@@H](O)[C@H]1O[C@@H]2OC(C)(C)O[C@@H]2[C@H]1O,0.332,0.226 (inactive),0.0464 (inactive),-0.408 (inactive),0.307 (inactive),1.61,-0.0695,0.298,0.284,0.587,-1.74 (inactive),-0.25,0.0248 (inactive),-0.211 (inactive),0.122 (inactive),0.124 (inactive),-0.898,1.09 (inactive),-1.94 (inactive),0.165
CC(=O)OC[C@H]1O[C@H](CCON=C(C)CCN2CCCc3nc(C)c(C)cc32)C=C[C@@H]1OC(C)=O,0.166,0.271 (inactive),-0.181 (inactive),0.322 (inactive),0.469 (inactive),0.426,0.0973,0.946,1.17,1,0.198 (inactive),0.0861,2.13 (inactive),1.25 (inactive),0.872 (inactive),0.489 (inactive),-1.17,0.152 (inactive),0.11 (inactive),0.207
CCCC[C@H]1CN2[C@@H](CC[C@@H](C)[C@@H]2c2ccc(Br)cc2)C(=O)O1,0.132,-1.44 (inactive),0.616 (inactive),0.755 (inactive),-0.0888 (inactive),0.426,-0.0494,0.836,0.716,0.456,-0.461 (inactive),-0.0275,2.91 (inactive),0.809 (inactive),-0.192 (inactive),0.711 (inactive),-0.46,1.43 (inactive),0.516 (inactive),1.47

# — PubChem BioAssay
